# Screen size: about 310,000 compounds; about 14,000 (4.5%) showed an effect of 50% or more. Effects have a minus sign here. This excerpt belongs to a sample that is enriched for strong results.
# Target: human ether-à-go-go-related gene (hERG) potassium channel (human, UniProt Q12809)
# Experiment: primary screen, population patch clamp on CHO cells stably expressing hERG; higher = less effect of the substance
# 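Note: peak tail current of the secondary pulse compared with the same well before compound.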
# Sequence of human ether-à-go-go-related gene (hERG) potassium channel (Q12809 whole entry, looked up): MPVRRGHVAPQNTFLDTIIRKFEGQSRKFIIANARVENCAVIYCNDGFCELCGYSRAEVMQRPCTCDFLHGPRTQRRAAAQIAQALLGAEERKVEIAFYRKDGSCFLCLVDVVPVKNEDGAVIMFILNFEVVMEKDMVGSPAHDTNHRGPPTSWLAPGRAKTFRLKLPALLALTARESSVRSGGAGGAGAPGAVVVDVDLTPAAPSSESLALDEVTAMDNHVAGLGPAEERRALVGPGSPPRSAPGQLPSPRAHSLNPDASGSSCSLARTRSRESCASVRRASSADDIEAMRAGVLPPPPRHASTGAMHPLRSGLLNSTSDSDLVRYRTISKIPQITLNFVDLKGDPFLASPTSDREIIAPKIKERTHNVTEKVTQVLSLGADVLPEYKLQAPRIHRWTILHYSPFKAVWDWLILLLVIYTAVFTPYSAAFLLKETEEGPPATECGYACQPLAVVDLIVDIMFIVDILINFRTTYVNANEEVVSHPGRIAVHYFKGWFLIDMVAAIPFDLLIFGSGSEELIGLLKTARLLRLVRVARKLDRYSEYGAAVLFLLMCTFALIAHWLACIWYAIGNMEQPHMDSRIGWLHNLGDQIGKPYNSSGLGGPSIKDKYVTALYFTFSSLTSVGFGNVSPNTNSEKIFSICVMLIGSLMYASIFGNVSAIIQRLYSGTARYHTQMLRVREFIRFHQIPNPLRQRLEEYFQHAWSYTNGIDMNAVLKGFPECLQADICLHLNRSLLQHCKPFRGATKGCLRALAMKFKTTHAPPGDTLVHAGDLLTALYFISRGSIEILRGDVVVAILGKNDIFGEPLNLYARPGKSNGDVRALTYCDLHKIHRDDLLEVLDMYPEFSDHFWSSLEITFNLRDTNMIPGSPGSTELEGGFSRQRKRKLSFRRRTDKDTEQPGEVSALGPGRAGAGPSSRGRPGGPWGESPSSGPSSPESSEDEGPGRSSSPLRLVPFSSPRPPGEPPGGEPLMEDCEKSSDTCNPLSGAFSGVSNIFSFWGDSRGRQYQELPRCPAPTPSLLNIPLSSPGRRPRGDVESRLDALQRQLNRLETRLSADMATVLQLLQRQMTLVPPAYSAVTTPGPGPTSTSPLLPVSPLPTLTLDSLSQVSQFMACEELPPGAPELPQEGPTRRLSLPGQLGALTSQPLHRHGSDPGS
row,SMILES,"hERG current change (%, negative = inhibition) at 10uM [%]"
1,CCOc1ccc(S(=O)(=O)N2CCC(C(=O)NCCc3ccccc3)CC2)cc1,29.1
2,CC(=O)N1CCN(C(=O)c2ccc(Oc3ccccc3)cc2)CC1,19.1
3,CCOc1cccc2c1OC1(C)CC2NC(=O)N1c1cccc(C(=O)N2CCN(c3ccccn3)CC2)c1 (stereo not shown),-1.89
4,COc1ccccc1CNS(=O)(=O)c1cc(-c2cc(C)no2)ccc1C(C)C,5.07
5,O=[N+]([O-])c1ccc(Sc2ncc3ccccn23)nc1,-51.6
6,Cc1ccc2c(c1)CC1(CN2C)C(=O)NC(=O)N(CCc2ccccc2)C1=O (stereo not shown),-15.2
7,CCOC(=O)c1c(S(=O)(=O)N2CCCC(C(=O)Nc3ccc(C)cn3)C2)c(C)n(C)c1C (stereo not shown),19.7
8,O=C(O)c1ccc2c(=O)n3cc(C(=O)c4ccccc4O)cc(Cl)c3nc2c1,1.38
9,NC(=O)c1ccc(NC(=O)COc2ccc(-n3cnnn3)cc2)cc1,-4.26
10,CCN1CCN(c2cc(C)c3cc(NC(=S)NCc4cccs4)ccc3n2)CC1,-59.7
11,CCC(Cc1ccccc1)NC(=O)c1ccc2nc(N3CCOCC3)sc2c1 (stereo not shown),-46.5
12,Cc1ccc(C(C)C)c(OCc2nn(CC(=O)c3ccc(Cl)cc3)c3[n+]2CCCCC3)c1.[Br-],-73.3
13,Cc1ccc(OCCn2cnc3cc([N+](=O)[O-])ccc3c2=O)cc1,-8.19
14,Cn1c(SCC(=O)Nc2ccccc2[N+](=O)[O-])nnc1C(F)(F)F,-3.31
15,CN(O)/C=c1/ccc2c(n1)C(=O)C=CC=2,-8.33
16,Cc1cccc(NC(=O)/C(=C\c2ccco2)NC(=O)c2ccccc2)c1,-22.4
17,CC(OC(=O)c1cc(Br)ccc1O)C(=O)NC1(C#N)CCCCC1 (stereo not shown),27.3
18,O=C(Nc1ccccc1N1CCOCC1)c1ccc2c(c1)C(=O)N(Cc1ccncc1)C2=O,-58.8
19,Cc1ccc(Oc2nn[nH]n2)cc1,0.395
20,CSc1nc(N)nc(SCCS(=O)(=O)c2ccc(Cl)cc2)c1C#N,-3.5
21,CSc1ccc(CN2CCC(Oc3cccc(C(=O)N4CCCC4)c3)CC2)cc1,-60.7
22,CSCCCNC(=O)c1ccc(OC2CCN(CCc3ccccc3)CC2)cc1,-75.2

row,SMILES,"hERG current change (%, negative = inhibition) at 10uM [%]"
1,O=C(c1ccccc1CCc1ccccc1)N1CCCC1,9.12
2,CCC(=O)c1ccc(OCC(O)CNC2CCCC2)cc1 (stereo not shown),2.52
3,COc1cc(CC(=O)OCC(=O)N2CC(C)CC(C)C2)cc(OC)c1OC (stereo not shown),30.9
4,Fc1cccc(Nc2ncnc3c2cnn3-c2ccccc2)c1,12.1
5,CCCC1Cc2nc(Cl)c(C#N)cc2CO1 (stereo not shown),15.6
6,Cc1ccc(CN2CCCC(C(=O)N3CCCC3)C2)cc1.O=C(O)C(=O)O (stereo not shown),-5.83
7,Cc1ccccc1OCC(=O)O/N=C(\N)Cc1cccs1,5.34
8,O=C(c1ccco1)N1CCCSC1=Nc1ccccc1,12
9,O=c1c2cc(NC(=S)N3CCC(N4CCCCC4)CC3)ccc2nc2n1CCCCC2,-3.94
10,CCOc1ccc(/C=N/NC(=S)NC2CC3CC2C2C=CCC32)cc1 (stereo not shown),6.33
11,COc1ccc(-c2cc(C(=O)N3CCCC3)c3ccccc3n2)cc1OC,5.86
12,CCc1cc2c(=O)c(-c3nc(C)cs3)c(CCCC(=O)O)oc2cc1O,29.7
13,CCOc1ccc(C(=O)CCC(=O)NC(CC(C)C)C(=O)OC)cc1 (stereo not shown),-2.17
14,Cn1c(=O)c2c(nc(Br)n2CCCc2ccccc2)n(C)c1=O,-9.05
15,CCOC(=O)c1cnc2ccc(OC)cc2c1NCCc1ccc(OC)c(OC)c1,-76.6
16,Cc1ccc(CNC(=O)CN2CCCC(C)C2)cc1 (stereo not shown),-29.7
17,O=[N+]([O-])c1ccc(N2CCN(S(=O)(=O)c3ccccc3)CC2)cc1,-46.9
18,CC(=O)c1cccc(NC(=O)COC(=O)CCc2ccc(S(=O)(=O)N3CCOCC3)cc2)c1,6.05
19,COc1ccc(-n2c(CN3CCOCC3)nc3ccc([N+](=O)[O-])cc3c2=O)c(OC)c1,-3.17
20,CC1=CC(C)(C)Nc2ccc(Cc3ccc4c(c3)C(C)=CC(C)(C)N4)cc21,13.9
21,CC(C)CCn1c(=O)c2ccccc2n2c(CN3CCOCC3)nnc12,-11.9
22,CN(C)CCCN(Cc1cc2cc3c(cc2[nH]c1=O)OCO3)C(=S)Nc1ccccc1,-36.6

row,SMILES,"hERG current change (%, negative = inhibition) at 10uM [%]"
1,O=C(CN1CCN(S(=O)(=O)N2CCCCC2)CC1)Nc1cc(Cl)cc(Cl)c1,-32.5
2,CCOC(=O)CSc1ccc2nnc(-c3ccncc3)n2n1,-31.4
3,Cc1cccc([C@@H]2C[C@H]3CN(Cc4cccc(Cl)c4)C(=O)[C@]34CCCN24)n1,-55
4,Oc1ccc(Br)cc1CNc1cnc2ccccc2c1,16.4
5,Cc1ccccc1NC(=S)N(Cc1cccs1)C1CCCC1,5.42
6,CCNc1nc(NCC)nc(OCCOC(=O)Nc2ccccc2)n1,-0.811
7,Cc1cc(C)c(OCCOCCN2CCN(C)CC2)c(Cl)c1.O=C(O)C(=O)O,-5.21
8,COc1ccc(S(=O)(=O)N2CCOC23CCN(S(=O)(=O)c2ccc([N+](=O)[O-])cc2)CC3)cc1,-62
9,Cc1cccc(N2CCN(C(=O)c3cc(S(=O)(=O)N4CCCC4)cn3C)CC2)c1C,-38
10,COc1ccccc1NC(=O)CSc1nnc(-c2ccccn2)n1Cc1ccco1,-9.97
11,Cc1ccc(N(CC(=O)NCCSCc2ccco2)S(=O)(=O)c2ccc(C)cc2)cc1,-69.7
12,Cc1ccc(N2CCN(C(=O)NC3CCCCC3)CC2C)cc1 (stereo not shown),4.09
13,COc1ccc(Nc2cnn(-c3nc4ccccc4s3)c(=O)c2Cl)cc1,-3.58
14,CCc1ccccc1NC(=O)N1C2CCCC1CC(NC(C)=O)C2 (stereo not shown),21.4
15,CN(C)S(=O)(=O)N1CCN(C(=O)c2cccs2)CC1,7.17
16,CCOC(=O)COc1c(OC)cc(Cl)cc1C1Nc2ccccc2C(=O)N1c1cccc(C)c1 (stereo not shown),-8.45
17,CCOc1ccc(CC(=O)N2CCN=C2SCc2ccc([N+](=O)[O-])cc2)cc1,5.05
18,CC(=O)Nc1ccc2c(c1)nc(CCN1CCN(c3ccccn3)CC1)n2C,18.6
19,Cc1ccc(-c2nnc(OCc3nc4ccccc4n3C)c3ccccc23)cc1,-12
20,O=C(NC1CCN(Cc2ccccc2)CC1)c1cc(Br)c(Br)[nH]1,-2.75
21,Cc1ccc(C(=O)/C=C/c2ccc(-c3ccccc3[N+](=O)[O-])o2)cc1,12.5
22,O=C(CNC(=O)c1ccc(OC(F)F)cc1)NCC1CCCO1 (stereo not shown),2.87

row,SMILES,"hERG current change (%, negative = inhibition) at 10uM [%]"
1,CC1CCC(C(C)C)C(OC(=O)Cn2c(COc3ccccc3)[n+](C)c3ccccc32)C1.[Cl-] (stereo not shown),-80.4
2,COCCn1c(=O)[nH]c2cc(C(=O)NCCN3CCN(c4cccc(Cl)c4)CC3)ccc2c1=O,12.8
3,CCOC(=O)C1(Cc2ccccc2)CCN(Cc2cccc(OC)c2O)CC1,-69.6
4,COC(=O)CCC(=O)N1CCCC(CNS(=O)(=O)c2ccc(OC)cc2)C1 (stereo not shown),39.4
5,Cc1ccc(NC(=O)c2cc([N+](=O)[O-])ccc2N2CCOCC2)cc1S(=O)(=O)N1CCOCC1,-46
6,Cc1ccc(SCCc2cc[n+](CC(=O)c3ccccc3)cc2)cc1,-70.5
7,O=C(COC(=O)c1ccc2c(c1)S(=O)(=O)N=C1CCCCCN12)NCCc1ccc(F)cc1,-3.75
8,O=C(c1ccc(CS(=O)Cc2ccc(Cl)cc2)o1)N1CCN(c2ccc(F)cc2)CC1 (stereo not shown),-62.1
9,CCn1c(SCC(=O)N2c3ccccc3CC2C)nnc1-c1ccco1 (stereo not shown),-17.6
10,Cc1ccc(S(=O)(=O)N(C)CCCC(=O)NCc2ccc3c(c2)OCO3)cc1,-23.5
11,Cc1ccc(C(C)C)c(OCC(=O)N2CCN(CC(=O)N3CCOCC3)CC2)c1,1.81
12,CC(=O)c1ccc(NC(=O)C2=CC(c3cccs3)=NS(=O)(=O)N2C)cc1,-0.218
13,COc1ccc(N2CCCC2)c(NC(=O)c2ccc([N+](=O)[O-])o2)c1,14
14,CC(=O)Nc1c(Nc2ccccc2)c2ccccc2oc1=O,3.92
15,COc1ccc(C(O)C(C)NC(C)C(O)c2ccc(OC)cc2)cc1 (stereo not shown),4.3
16,Cc1ccccc1-c1nc(CS(=O)CC(=O)NCCN2CCOCC2)c(C)o1 (stereo not shown),3.48
17,COc1cccc(OCc2cc(C(=O)N3CCN(c4ccccc4O)CC3)no2)c1,4.71
18,COc1cccc(/C=C2/Sc3ccc(C(=O)NCCCN4CCCC4)cc3NC2=O)c1,-59.8
19,O=[N+]([O-])CC(c1ccccc1)c1c[nH]c2ccccc12 (stereo not shown),10.6
